The test system of assay [1] is CASKI. As to the kind of experiment: Primary qHTS to identify gynecologic anti-cancer compounds using libraries of approved drugs and bioactive compounds (AID 1345084). Further: nearly all actives have a fitted effect of over 55% in size. Conditions: Gynecologic cancer cell panel viability, ATPlite luminescence, 48 h; series mostly up to 57.5 µM. Put shortly:
(§1)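 ATP-based viability (ATPlite), 1,000 cells/well, 16 h pre-incubation, 48 h compound at 37 C, 5% CO2, 15 min RT before read.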
On the technique in general: Quantitative high-throughput screening tests each substance at several concentrations.

Assay [2] has as its system Es-2. The assay is described as above. The following applies: Gynecologic cancer cell panel viability, ATPlite luminescence, 48 h; series mostly up to 57.5 µM. Put shortly:
as §1
A general note: ATP-based viability assays read luminescence as a measure of living cells.

For assay [3], the system named is HeLa. Described as above. The following applies: Gynecologic cancer cell panel viability, ATPlite luminescence, 48 h; series mostly up to 57.5 µM. Put shortly:
as §1

Assay [4] relates to Hek293T. The description is as above. Conditions: Gynecologic cancer cell panel viability, ATPlite luminescence, 48 h, control line for the selectivity index; series mostly up to 57.5 µM. Put shortly: as §1
The test system of assay [5] is SKOV3. Described as above. Conditions: Gynecologic cancer cell panel viability, ATPlite luminescence, 48 h; series mostly up to 57.5 µM. Put shortly: as §1
Assay [6] concerns Tov112D. The assay is described as above. The following applies: Gynecologic cancer cell panel viability, ATPlite luminescence, 48 h; series mostly up to 57.5 µM. Put shortly:
as §1

In assay [7] the test system is PA-1. Described as above. The following applies: Gynecologic cancer cell panel viability, ATPlite luminescence, 48 h; series mostly up to 57.5 µM. Put shortly:
as §1

Assay [8] concerns Tov-21-G. Described as above. The following applies: Gynecologic cancer cell panel viability, ATPlite luminescence, 48 h; series mostly up to 57.5 µM. Put shortly: as §1
Assay [9] is described as follows: qHTS assay to identify inhibitors of the type 1 interferon - major histocompatibility complex class I in skeletal muscle: Counter screen cell viability and HiBit confirmation (AID 1347412). On all read-outs here: nearly all actives have a fitted effect of over 60% in size. The following applies: iHSKM muscle cells + IFN-b, HiBiT or CellTiter-Glo, 24 h; for Potency: HiBiT; for activity change, negative = inhibition: Viability, at 45.9 µM (top of the series). Put shortly:
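After 24 h with human IFN-beta (4 ng/ml) and compound titrations (top 46 uM final, 1:3, 12 points), HLA-B HiBit myoblasts were lysed for either Nano-Glo HiBiT luminescence or CellTiter Glo viability on paired plates.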

For assay [10], the system named is JEG-3. Nature of the assay: Primary qHTS to identify gynecologic anti-cancer compounds using libraries of approved drugs and bioactive compounds (AID 1345084). Further: nearly all actives have a fitted effect of over 55% in size. Conditions: Gynecologic cancer cell panel viability, ATPlite luminescence, 48 h; series mostly up to 57.5 µM. Put shortly:
as §1

Assay [11] relates to OV90. Described as above. Conditions: Gynecologic cancer cell panel viability, ATPlite luminescence, 48 h; series mostly up to 57.5 µM. Put shortly:
as §1

Records with an inconclusive call do not appear. A number with no mark means an inactive call. Calls of active or inactive are those of the source. The call rests on the fitted dose curve; in most records, active means well fitted curve in the direction sought with a large enough effect; inconclusive means small, poorly fitted or top-dose-only effect, or another doubt; inactive means no such curve, though single readings can be large; an effect the other way counts as inactive or inconclusive.
On the % scale 0 is the no-effect control and ±100 the full control effect; potency means the concentration at half of the fitted maximal effect.

On to `CNS(=O)(=O)c1ccccc1Nc1nc(Nc2ccc(N3CCN(C)CC3)cc2OC)ncc1Cl`, for which the Potency in assay [1] is 7080 nM (active); in [2] it was 12600 nM (active); in assay [3] it was 2000 nM (active); in assay [4] it was 12600 nM (active); in assay [5], 3550 nM (active); in assay [6], 10000 nM (active).

With `Cc1cc(O)c(-c2ccc([C@@H](C)CN(C)C)cc2)c2c1[nH]c(=O)c1sccc12`, the Potency in assay [1] is 251 nM (active); in assay [2] it was 282 nM (active); in assay [3], 447 nM (active); in [4], 158 nM (active); in [7], 282 nM (active); in assay [8] it was 316 nM (active). In addition, the Potency was 282 nM (active) in assay [6] and 78.7 nM (active) in [9]. In addition, in assay [9], the activity change, negative = inhibition is -2.3%.

With `CN(C)C/C=C/C(=O)Nc1cccc(C(=O)Nc2cccc(Nc3ncc(Cl)c(-c4c[nH]c5ccccc45)n3)c2)c1`, the Potency in assay [1] is 1580 nM (active); in [2] it was 8910 nM (active); in assay [3] it was 2000 nM (active); in assay [7] it was 2820 nM (active); in assay [6], 1260 nM (active); in assay [9], 1110 nM (active). The activity change, negative = inhibition in [9] was 0.891%.

Turning to `CNC(=O)c1ccccc1Nc1nc(Nc2ccc(N3CCNCC3)cc2)ncc1Cl`, the Potency in [1] was 355 nM (active); in assay [2], 2240 nM (active); in [3] it was 39.8 nM (active); in assay [4], 631 nM (active); in assay [7], 316 nM (active); in assay [8], 355 nM (active).

As for `COc1cccc(Nc2ncnn3ccc(CN4CC[C@@H](N)[C@H](O)C4)c23)c1`, the Potency result in [1], in assay [2], in [3] and in [10] was “inactive” each time. Moreover, the Potency in [8] was 5620 nM (active); in assay [9] it was 6250 nM (active).

Regarding `COc1cc2ncnc(Nc3cccc(O)c3)c2cc1OC`, the Potency result in [2], in [3], in assay [4], in [10] and in assay [6] was “inactive” throughout. Moreover, in assay [8], the Potency was 15800 nM (active).

As to `Cn1cncc1C(N)(c1ccc(Cl)cc1)c1ccc2c(c1)c(-c1cccc(Cl)c1)cc(=O)n2C` (stereo not given), the Potency result in assay [1], in assay [3] and in [5] was “inactive” throughout. In addition, the activity change, negative = inhibition in assay [9] is -22.3%.

Consider `CCC(C)C(=O)OC1CC(O)C23C4OCC5(C(O)CC2C1(C)C(O)O4)C3C(=O)CC1(C)C(c2ccoc2)CC2OC215` (stereo not given), for which the Potency entry in [1] and in assay [10] was “inactive” each time. The results for the Potency in assay [4], in assay [11] and in [6] were 10000 nM (active), 1780 nM (active) and 11200 nM (active), respectively.

As for `COc1cc2c(cc1OC)-c1[nH]nc(Nc3cccc(F)c3)c1C2`, the Potency was 891 nM (active) in assay [1]; 1410 nM (active) in assay [2]; 562 nM (active) in assay [3]; 316 nM (active) in assay [7]; 2240 nM (active) in [8]; 282 nM (active) in assay [6].

Take `Cc1ccc(NC(=O)Nc2cc(C(F)(F)F)ccc2F)cc1Nc1ccc2c(c1)NC(=O)/C2=C\c1ccc[nH]1`: the Potency result in assay [1], in assay [2], in assay [3], in assay [4], in assay [10] and in assay [11] was “inactive” each time. Further, the Potency result in assay [7], in assay [8] and in assay [6] was “inactive” each time. In addition, in [9], the Potency was 31300 nM (active). Also, the activity change, negative = inhibition in assay [9] was -28%.

Turning to `c1cc(Nc2cc(C3CC3)[nH]n2)nc(Nc2ccc3nc[nH]c3c2)n1`, the Potency is 1780 nM (active) in assay [1]; 12600 nM (active) in [2]; 3980 nM (active) in [7]; 1120 nM (active) in assay [6]; 1400 nM (active) in assay [9]. Further, in assay [10], the Potency result was “inactive”. Moreover, in [9], the activity change, negative = inhibition is 24.1%.

For the molecule `CN(C)C1CCN(C(=O)c2ccc(NC(=O)Nc3ccc(-c4nc(N5CCOCC5)nc(N5CCOCC5)n4)cc3)cc2)CC1`, the Potency in assay [1] was 282 nM (active); in [3], 562 nM (active); in assay [4], 398 nM (active).

For the molecule `CC(C)(C)Nc1nc2cc(Cl)c(Cl)cc2nc1S(C)(=O)=O`, the Potency in [1] was 35500 nM (active); in assay [4], 28200 nM (active); in assay [10], 15800 nM (active); in [5] it was 20000 nM (active); in assay [8], 28200 nM (active).

`C=C(C)C(=O)O[C@H]1CC2=CC(C/C(C)=C\[C@H]3OC(=O)C(=C)[C@H]13)OC2=O` (stereo not given in full): the Potency result in assay [1], in [3], in assay [10], in assay [11], in assay [5] and in assay [6] was “inactive” each time.

`CCCNc1ccc2ncc(-c3ccc4[nH]ncc4c3)n2n1`: the Potency is 8910 nM (active) in assay [1]; 4470 nM (active) in [3]; 2000 nM (active) in assay [4]; 2820 nM (active) in assay [7]; 3160 nM (active) in assay [8]; 3550 nM (active) in assay [6].

Take `Nc1nccn2c(C3CCC(C(=O)O)CC3)nc(-c3cc4cccc(Cl)c4[nH]3)c12` (stereo not given): the Potency in assay [2] is 28200 nM (active); in [11], 10000 nM (active); in assay [7], 7940 nM (active); in assay [5], 3160 nM (active); in [8], 4470 nM (active).

Take `CCC1C(=O)N(C)c2cnc(Nc3ccc(C(=O)NC4CCC(N5CCN(CC6CC6)CC5)CC4)cc3OC)nc2N1C(C)C` (stereo not given): the Potency in assay [7] is 316 nM (active).

Regarding `CNC(=O)c1cccc(-c2ccc3c(N4CCOC[C@@H]4C)nc(N4CCOC[C@@H]4C)nc3n2)c1`, the Potency in assay [4] was 1410 nM (active); in assay [11], 1260 nM (active); in assay [7], 1580 nM (active); in [5], 1580 nM (active); in [8], 1410 nM (active). Besides, in [10], the Potency result was “inactive”.

Take `CC(C)C(CO)Nc1nc(Nc2cc(N)cc(Cl)c2)c2ncn(C(C)C)c2n1` (stereo not given): the Potency was 25100 nM (active) in [3]; 14100 nM (active) in assay [7]; 28200 nM (active) in [5]; 22400 nM (active) in [8]; 20000 nM (active) in assay [6].

These data come from PubChem BioAssay (NCATS).
